In PubChem BioAssay (NCATS):
“And” between values parts separate entries of the source, which are not always exact repeats. Identical values can stand only once. Records with an inconclusive call do not appear. The source made the active and inactive calls. Unless noted, calls follow the shape of the dose curve; as a rule, active = well fitted curve in the direction sought with a large enough effect; inconclusive = small, poorly fitted or top-dose-only effect, or another doubt; inactive = no such curve, though single readings can be large; an effect the other way counts as inactive or inconclusive.

Tests used:
[1] = Cell Viability - BJ (AID 421; calls by dose curve;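 also: potency is read from the fitted curve at half-maximal effect; cells exposed to compound for 40 hours at 37 °C before readout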); conditions: BJ fibroblast viability, qHTS
Method in brief: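 Quantitative HTS: ATP depletion in BJ cells after 40 hr compound exposure in complete culture medium, detected with CellTiter-Glo; AC50 from standard Hill fits.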

[2] = Cell Viability - HepG2 (AID 433; calls by dose curve;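 also: potency is read from the fitted curve at half-maximal effect; cells exposed to compound for 40 hours; potency for ATP loss meaning cytotoxicity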); conditions: qHTS
Method in brief: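 HepG2 cells, 1500 per well, treated 40 hr at 37 °C in complete medium; viability from intracellular ATP by CellTiter-Glo luminescence. Normalized to DMSO and 100 uM tamoxifen; AC50 from Hill fit of qHTS concentration-response.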

[3] = Cell Viability - HUV-EC-C (AID 542); conditions: HUV-EC-C endothelial cell viability, qHTS; series mostly up to 92.2 µM;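 also: cells exposed to compound for 40 hours; % is scaled to controls: 0 for no effect and ±100 for the full control effect; nearly all actives have a fitted effect of over 35% in size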
Method in brief: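 Decrease in cellular ATP, quantified by luciferase luminescence, reflects toxicity in normal human vascular endothelial HUV-EC-C cells given compound for 40 hr in complete culture medium. Values are AC50s from concentration-response curves.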

[4] = Cell Viability - Mesenchymal (AID 546); conditions: mesenchymal cells viability, qHTS; activity change, negative = cytotoxicity: at 91.7 µM (top of the series);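 also: cells exposed to compound for 40 hours before reading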
Method in brief: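 Normal human renal glomerulus-derived kidney mesenchymal cells, 1000 per well in complete medium, were treated with compounds for 40 hr at 37 °C. Viability was read as intracellular ATP by CellTiter-Glo luminescence; AC50 values came from Hill-equation fits of qHTS concentration-response data.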

[5] = Cellular Toxicity (caspase-3) Jurkat (AID 655); conditions: Jurkat caspase-3 activation, luminescence; caspase-3 activation: at 92.2 µM (top of the series), DMSO = 0%, tamoxifen = 100%;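 also: cells exposed to compound for 16 h at 37 °C before reading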
Method in brief: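 Jurkat cells (5000/well) in complete medium exposed 16 h at 37 C; caspase-3/7 activity read by Caspase-Glo luminescence after 20 min at room temperature. Normalized to DMSO and 100 uM tamoxifen; AC50 from Hill fits.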

[6] = Cellular Toxicity (caspase-3) NIH 3T3 (AID 666); conditions: NIH 3T3 caspase-3 activation, apoptosis/toxicity, 0% DMSO, 100% is 100 µM tamoxifen; series mostly up to 92.2 µM;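 also: caspase signal read after 16 h compound exposure; 0% = DMSO basal and 100% = 100 µM tamoxifen stimulation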
Method in brief: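 Concentration-response qHTS in NIH 3T3 mouse fibroblasts scores caspase-3/7 activation as rising luminescence after 16 hr compound exposure. Signals are scaled between DMSO-only and 100 uM tamoxifen.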

[7] = Cell Viability - LYMP1-002 - Assay at 16 hr (AID 948); conditions: LYMP1-002 lymphoblastoid cell viability; series mostly up to 92.2 µM;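 also: 0% = DMSO alone and full effect = 92 µM tetraoctylammonium bromide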
Method in brief: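 LYMP1-002 human lymphoblastoid cells, 2500/well, were treated with compounds for 16 hr at 37 C in complete medium. Viability was read as intracellular ATP by CellTiter-Glo luminescence, and AC50 was derived from a Hill fit to concentration-response data.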

[8] = MultiTox-Fluor Cytotoxicity Assay - LYMP1-002 - Live Cells (AID 955); conditions: LYMP1-002 lymphoblastoid live-cell protease fluorescence viability; series mostly up to 46.1 µM;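 also: cells exposed to compound for 16 hours; % is scaled to controls: 0 for no effect and ±100 for the full control effect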
Method in brief: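 Cytotoxicity in the human lymphoblastoid line LYMP1-002 is measured as loss of live-cell protease activity after 16 h treatment in complete culture medium. AC50 is derived from Hill-equation fits of qHTS concentration-response data.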

[9] = Cell Viability - LYMP2-011 (AID 969); conditions: LYMP2-011 lymphoblastoid cells viability; series mostly up to 92.2 µM;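 also: 0% = DMSO only and full inhibition = 92 µM tetraoctylammonium bromide; nearly all actives have a fitted effect of over 60% in size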
Method in brief: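 Acute toxicity is scored as a concentration-dependent drop in intracellular ATP of a human lymphoblastoid line after 24 hr treatment. Values are AC50s modeled with the Hill equation.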

[10] = Cell Viability - LYMP2-013 (AID 970); conditions: LYMP2-013 lymphoblastoid cells viability; series mostly up to 92.2 µM;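 also: 0% = DMSO only and full inhibition = tetraoctylammonium bromide control; nearly all actives have a fitted effect of over 55% in size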
Method in brief: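 Acute toxicity was measured in human lymphoblastoid cells (2500/well) exposed to compound titrations for 24 hr, with ATP luminescence (CellTiter-Glo) as read-out and AC50 fitted by Hill equation.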

[11] = Cell Viability - LYMP2-023 (AID 975); conditions: LYMP2-023 lymphoblastoid cell viability; series mostly up to 92.2 µM;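 also: cellular ATP measured by luciferase luminescence as viability proxy; cells exposed to compound for 24 hours at 37 °C; plate controls were DMSO only for no effect and 92 µM tetraoctylammonium bromide control for full effect; nearly all actives have a fitted effect of over 55% in size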
Method in brief: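 Concentration-dependent drop in intracellular ATP measures acute cytotoxicity in a human lymphoblastoid line treated for 24 hours in complete culture medium. AC50 values are taken from Hill-equation fits of qHTS data.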

[12] = Cell Viability - LYMP2-025 (AID 976); conditions: LYMP2-025 lymphoblastoid cell viability; series mostly up to 92.2 µM;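 also: plate controls were DMSO only for no effect and tetraoctylammonium bromide control for full effect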
Method in brief: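 In qHTS format, LYMP2-025 lymphoblastoid cells in complete culture medium received compound for 24 hr; ATP-based CellTiter-Glo signal gave viability, with AC50 derived by Hill equation.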

[13] = Cell Viability - LYMP2-007 (AID 979); conditions: LYMP2-007 lymphoblastoid cell viability; series mostly up to 92.2 µM;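 also: cells exposed to compound for 24 h before reading; 0% = DMSO only and the negative end = 92 µM tetraoctylammonium bromide; nearly all actives have a fitted effect of over 60% in size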
Method in brief: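 Acute toxicity is scored as a concentration-dependent fall in intracellular ATP in human lymphoblastoid cells treated 24 hr at 37 C, measured by luciferase luminescence; Hill-equation modelling yields AC50.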

[14] = Cell Viability - LYMP2-008 (AID 980); conditions: LYMP2-008 lymphoblastoid cell viability, qHTS; series mostly up to 92.2 µM; also: % is scaled to controls: 0 for no effect and ±100 for the full control effect; nearly all actives have a fitted effect of over 60% in size
Method in brief: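 Acute cytotoxicity is scored as concentration-dependent loss of cellular ATP in a human lymphoblastoid line after 24 hr treatment at 37 C. ATP is quantified by luciferase luminescence.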

[15] = Cell Viability - LYMP2-014 (AID 983); conditions: LYMP2-014 lymphoblastoid cells, viability qHTS; series mostly up to 92.2 µM;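 also: plate controls were DMSO only for no effect and 92 µM tetraoctylammonium bromide for full effect; nearly all actives have a fitted effect of over 50% in size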
Method in brief: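 Decrease in intracellular ATP after 24 hr treatment at 37 C, measured by luciferase luminescence, indicated cytotoxicity. Concentration-response data were fitted with the standard Hill equation to give AC50.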

[16] = Cell Viability - LYMP2-016 (AID 984); conditions: LYMP2-016 lymphoblastoid cell viability, qHTS; series mostly up to 92.2 µM;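 also: cells exposed to compound for 24 hours at 37 °C; % is scaled to controls: 0 for no effect and ±100 for the full control effect; nearly all actives have a fitted effect of over 55% in size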
Method in brief: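 Human lymphoblastoid LYMP2-016 cells, 2500 per well, treated with compounds for 24 h at 37 C. Viability read as intracellular ATP by CellTiter-Glo luminescence after 30 min at room temperature; AC50 from Hill fits of concentration-response.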

[17] = Cell Viability - LYMP2-018 (AID 985); conditions: LYMP2-018 lymphoblastoid cells, viability (qHTS); series mostly up to 92.2 µM;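 also: compound exposure lasted 24 hr at 37 °C; plate controls were DMSO only for no effect and tetraoctylammonium bromide at 92 µM for full effect; nearly all actives have a fitted effect of over 50% in size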
Method in brief: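 Acute cytotoxicity is scored as a concentration-dependent drop in intracellular ATP after 24 hr exposure of the lymphoblastoid line in complete culture medium, measured by luciferase luminescence. Potency is expressed as AC50 from Hill modelling.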

[18] = Cell Viability - LYMP2-026 (AID 989); conditions: LYMP2-026 lymphoblastoid cell viability, qHTS; series mostly up to 92.2 µM; also: % is scaled to controls: 0 for no effect and ±100 for the full control effect; nearly all actives have a fitted effect of over 50% in size
Method in brief: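 Concentration-dependent loss of intracellular ATP in human lymphoblastoid cells after 24 hr at 37 C, quantified by luciferase luminescence. AC50 derived from standard Hill equation.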

[19] = Cell Viability - LYMP1-002 - Assay at 40 hr (AID 994); conditions: LYMP1-002 lymphoblastoid cell viability; series mostly up to 92.2 µM;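 also: 0% = DMSO only and full inhibition = 92 µM tetraoctylammonium bromide; nearly all actives have a fitted effect of over 60% in size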
Method in brief: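 Viability in the human lymphoblastoid line was measured as intracellular ATP via CellTiter-Glo after 40 hr compound exposure. Tetraoctylammonium bromide served as positive control.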

[20] = qHTS assay for cell viability of HEK293 cells (AID 743288); conditions: ATP luminescence (CellTiter-Glo), 18 h; max response: hits give low values; also: % is scaled to controls: 0 for no effect and ±100 for the full control effect; nearly all actives have a fitted effect of over 50% in size
Method in brief: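 Parental HEK293 cells, 2,000 per well, preincubated at least 5 h at 37 C, then exposed to compounds in DMSO for 18 h at 37 C. Viability by CellTiter-Glo ATP luminescence after 30 min at room temperature.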

C1CCCNCC1
inactive: Potency [1] > 92 µM | Potency [2] > 92 µM | Potency [3] | Potency [4] | Potency [5] | outcome [6] | Potency [7] | outcome [8] | Potency [9] | Potency [10] | Potency [11] | Potency [12] | Potency [13] | Potency [14] | Potency [15] | Potency [16] | Potency [17] | Potency [18] | Potency [19] | max response [20] -3.87%

CC(=O)OC(C(=O)c1ccccc1)c1ccccc1 (stereo not drawn)
inactive: Potency [1] > 92 µM | Potency [2] > 92 µM | Potency [3] | Potency [4] | Potency [5] | outcome [6] | Potency [7] | outcome [8] | Potency [9] | Potency [10] | Potency [11] | Potency [12] | Potency [13] | Potency [14] | Potency [15] | Potency [16] | Potency [17] | Potency [18] | Potency [19] | max response [20] -11.3%

C=CC(C)(O)CCCC(C)CCCC(C)CCCC(C)C (stereo not drawn)
inactive: Potency [1] > 92 µM | Potency [2] > 92 µM | Potency [3] | Potency [4] | Potency [5] | outcome [6] | Potency [7] | outcome [8] | Potency [9] | Potency [10] | Potency [11] | Potency [12] | Potency [13] | Potency [14] | Potency [15] | Potency [16] | Potency [17] | Potency [18] | Potency [19] | max response [20] -8.32%

CCCCC(CC)COP(=O)(OCC(CC)CCCC)OCC(CC)CCCC (stereo not drawn)
inactive: Potency [1] > 92 µM | Potency [2] > 92 µM | Potency [3] | Potency [4] | Potency [5] | outcome [6] | Potency [7] | outcome [8] | Potency [9] | Potency [10] | Potency [11] | Potency [12] | Potency [13] | Potency [14] | Potency [15] | Potency [16] | Potency [17] | Potency [18] | Potency [19] | max response [20] -14.3%

Brc1cc(Br)c(Oc2cc(Br)c(Br)cc2Br)cc1Br
inactive: Potency [1] > 92 µM | Potency [2] > 92 µM | Potency [3] | Potency [4] | Potency [5] | outcome [6] | Potency [7] | outcome [8] | Potency [9] | Potency [10] | Potency [11] | Potency [12] | Potency [13] | Potency [14] | Potency [15] | Potency [16] | Potency [17] | Potency [18] | Potency [19] | max response [20] -23.2%

Clc1nc2ccccc2nc1Cl
inactive: Potency [1] > 92 µM | Potency [2] > 92 µM | Potency [3] | Potency [4] | Potency [5] | outcome [6] | Potency [7] | outcome [8] | Potency [9] | Potency [11] | Potency [12] | Potency [14] | Potency [15] | Potency [16] | Potency [17] | Potency [18] | Potency [19] | max response [20] -15.1%

Brc1cc(Oc2cc(Br)c(Br)c(Br)c2Br)c(Br)c(Br)c1Br
inactive: Potency [1] > 92 µM | Potency [2] > 92 µM | Potency [3] | Potency [4] | Potency [5] | outcome [6] | Potency [7] | outcome [8] | Potency [9] | Potency [10] | Potency [11] | Potency [12] | Potency [13] | Potency [14] | Potency [15] | Potency [16] | Potency [17] | Potency [18] | Potency [19] | max response [20] -20.8% and -10.9%
